Pol eta inh: blocks human DNA polymerase eta activity. Q9Y253. recombinant Pol eta, fluorescent DNA replication assay. hit rate 1.2% among 390,000. Potency, µM (doses to about 114 µM), inactives show at the top dose activity change, negative = inhibition, actives largely listed as inhibitors; also: potency is read from the fitted curve at half-maximal effect; % is scaled to controls: 0 for no effect and ±100 for the full control effect
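Fluorescent replication assay: 50 nM final substrate added after a 15 min room-temperature compound preincubation with 10 nM enzyme. Signal taken at 0 min and again at 10 min.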
Pol kappa inh: DNA polymerase kappa (human) inhibition; hit rate 0.53% among 400,000; Potency, µM (doses to about 107 µM), for the others: at the top dose activity, negative = inhibition, most hits filed as inhibitors; purified Pol kappa, fluorescent DNA synthesis assay, 10 min; AID 588579; Q9UBT6; also: potency is read from the fitted curve at half-maximal effect; % is scaled to controls: 0 for no effect and ±100 for the full control effect
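First, compounds were pin-transferred onto 10 nM Pol kappa. After 15 min at room temperature, substrate was added to 50 nM final. Fluorescence was then measured kinetically at 0 and 10 min.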
Pol beta inh: DNA polymerase beta (human) inhibition; Potency, µM (doses to about 114 µM), without a hit: at the highest dose activity change, negative = inhibition, actives largely listed as inhibitors; Pol beta primer extension/strand displacement, fluorescence kinetic; hit rate 1.3% among 340,000; P06746; also: potency is read from the fitted curve at half-maximal effect; % is scaled to controls: 0 for no effect and ±100 for the full control effect
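Curves were derived by four-parameter Hill fits of normalized qHTS data. The kinetic fluorescent primer-extension read was taken at 0 and 10 min after 50 nM substrate, following a 15 min room-temperature preincubation of 10 nM enzyme with compounds.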
Pol iota inh: DNA polymerase iota (human) inhibition; Q9UNA4; Pol iota fluorescent replication assay, 10 min; Potency, µM (doses to about 115 µM), without a hit: top-dose activity, negative = inhibition, actives largely listed as inhibitors; hit rate 1% among 390,000; AID 588590; also: potency is read from the fitted curve at half-maximal effect
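Pol iota at 10 nM preincubated 15 min with compounds at room temperature; reaction started with fluorescent substrate, 50 nM final. Fluorescence read kinetically at 0 and 10 min; buffer-only wells as negative control.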
WRN helicase inh-1: inhibitors of human WRN helicase; Q14191; AID 651768; Potency, µM (titrated, usually from 114 µM), for inactives: at the top dose activity change, negative = inhibition, usual class: inhibitors; hit rate 0.46% among 360,000; WRN helicase unwinding, fluorescent forked duplex, kinetic; also: potency is read from the fitted curve at half-maximal effect; % is scaled to controls: 0 for no effect and ±100 for the full control effect; nearly all actives have a fitted effect of over 55% in size
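Fluorescence dequenching readout, ex 525 nm/em 598 nm, kinetic mode: forked duplex DNA (100 nM final) with adjacent fluorophore and quencher unwound by WRN (20 nM final) with 2 mM ATP. Compound preincubation 15 min, room temperature.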
PI5P4K alpha inh: PI5P4K alpha (human) kinase inhibition; P48426; PI5P4Kalpha enzyme, ADP-Glo luminescence, 60 min; hits give low values; max response, %; hit rate 1.2% among 330,000; AID 652105; active = max response of -50% or lower; inconclusive = between -30% and -50%; inactive = -30% or higher; also: value at the top dose of about 77 µM; % is scaled to controls: 0 for no effect and ±100 for the full control effect
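qHTS, 1536-well: enzyme/substrate mix, compound by pin tool, 5 microM ATP final; RT 60 min; ADP-Glo reagents 1 (45 min) then 2 (30 min); luminescence.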
WRN helicase inh-2: confirmation of human WRN helicase inhibitors | shares compounds with WRN helicase inh-1 | WRN helicase DNA unwinding, fluorescence kinetic | Potency, µM (titrated, usually from 57.1 µM), for inactives: at the highest dose activity, negative = inhibition, hits mostly inhibitors | hit rate 63% among 610 | AID 720497; also: potency is read from the fitted curve at half-maximal effect; nearly all actives have a fitted effect of over 65% in size
TO DNA binding: counter-screen for WRN helicase inhibitors: DNA binding; shares compounds with WRN helicase inh-1; thiazole orange DNA binding displacement, fluorescence; Potency, µM (highest dose often 57.1 µM), inactives show at the highest dose activity change, negative = inhibition, actives largely listed as inhibitors; hit rate 10% among 610; AID 720499;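 also: drop in dye fluorescence marks compound binding to DNA; potency is read from the fitted curve at half-maximal effect; % is scaled to controls: 0 for no effect and ±100 for the full control effect; nearly all actives have a fitted effect of over 60% in size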
BLM helicase inh: blocks human BLM helicase in WRN counterscreen; shares compounds with WRN helicase inh-1; hit rate 60% among 610; Recombinant BLM helicase DNA unwinding, red fluorescence; Potency, µM (titrated, usually from 57.1 µM), inactives show at the highest dose activity change, negative = inhibition, most hits filed as inhibitors; also: potency is read from the fitted curve at half-maximal effect; nearly all actives have a fitted effect of over 60% in size
Target sequence (P54132 whole entry, looked up): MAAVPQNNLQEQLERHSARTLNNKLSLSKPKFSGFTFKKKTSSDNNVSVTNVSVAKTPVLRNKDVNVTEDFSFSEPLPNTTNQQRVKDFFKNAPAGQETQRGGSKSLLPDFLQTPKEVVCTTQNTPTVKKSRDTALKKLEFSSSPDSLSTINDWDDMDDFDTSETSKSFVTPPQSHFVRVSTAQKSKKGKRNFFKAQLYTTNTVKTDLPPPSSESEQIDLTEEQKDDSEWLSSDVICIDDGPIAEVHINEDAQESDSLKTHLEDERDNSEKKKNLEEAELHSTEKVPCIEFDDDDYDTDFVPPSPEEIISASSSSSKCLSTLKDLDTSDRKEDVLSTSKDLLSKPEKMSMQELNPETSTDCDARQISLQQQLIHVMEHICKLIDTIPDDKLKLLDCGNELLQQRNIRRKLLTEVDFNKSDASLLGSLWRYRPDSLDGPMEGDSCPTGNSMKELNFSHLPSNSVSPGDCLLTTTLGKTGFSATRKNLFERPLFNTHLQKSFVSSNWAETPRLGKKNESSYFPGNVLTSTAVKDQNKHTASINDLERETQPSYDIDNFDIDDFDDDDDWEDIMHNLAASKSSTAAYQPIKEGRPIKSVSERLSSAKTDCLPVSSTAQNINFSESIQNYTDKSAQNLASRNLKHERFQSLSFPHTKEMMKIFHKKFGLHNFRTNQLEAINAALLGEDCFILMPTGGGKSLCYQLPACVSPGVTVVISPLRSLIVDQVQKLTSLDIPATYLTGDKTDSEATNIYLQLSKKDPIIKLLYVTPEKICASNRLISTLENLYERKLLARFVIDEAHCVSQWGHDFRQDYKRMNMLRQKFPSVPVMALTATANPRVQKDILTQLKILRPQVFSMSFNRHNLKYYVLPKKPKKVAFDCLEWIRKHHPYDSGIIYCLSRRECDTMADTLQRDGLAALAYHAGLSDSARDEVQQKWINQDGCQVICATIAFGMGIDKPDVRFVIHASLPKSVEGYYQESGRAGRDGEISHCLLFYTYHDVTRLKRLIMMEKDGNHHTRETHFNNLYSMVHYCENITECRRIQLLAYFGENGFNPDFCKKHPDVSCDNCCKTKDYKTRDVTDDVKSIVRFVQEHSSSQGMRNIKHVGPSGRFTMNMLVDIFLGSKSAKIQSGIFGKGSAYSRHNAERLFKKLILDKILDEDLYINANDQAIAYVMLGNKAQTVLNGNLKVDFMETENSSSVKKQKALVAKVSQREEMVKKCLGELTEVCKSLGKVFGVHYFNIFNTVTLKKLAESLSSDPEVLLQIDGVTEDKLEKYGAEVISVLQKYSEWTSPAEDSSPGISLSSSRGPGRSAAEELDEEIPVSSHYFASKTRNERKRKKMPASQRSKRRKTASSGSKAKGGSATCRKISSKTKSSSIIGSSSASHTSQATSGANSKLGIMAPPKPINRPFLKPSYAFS
Starred values were filed as active, the others as inactive; [ ] = another dose, or the depositor's remark. In the library only some 2.8% were active in any assay of this set; here they are far more common. Unless noted, calls follow the shape of the dose curve; as a rule, active = well fitted curve in the direction sought with a large enough effect; inconclusive = small, poorly fitted or top-dose-only effect, or another doubt; inactive = no such curve, though single readings can be large; an effect the other way counts as inactive or inconclusive.

CC[n+]1c(/C=C/C=C/N(C(C)=O)c2ccccc2)sc2cc(OC)ccc21 was read as Pol eta inh inconclusive, Pol kappa inh 35.5µM*, Pol beta inh 15.8µM*, Pol iota inh inconclusive, WRN helicase inh-1 inconclusive, PI5P4K alpha inh -54.0*, WRN helicase inh-2 24.1µM*, TO DNA binding 426.0% and BLM helicase inh 21.5µM*.
O=C(NCc1ccccn1)c1ccc(Cn2c(=S)[nH]c3ccc(Br)cc3c2=O)cc1 was read as Pol eta inh -7.5%, Pol kappa inh -2.4%, Pol beta inh -24.8%, Pol iota inh 179.8%, WRN helicase inh-1 -12.1% and PI5P4K alpha inh 1.4.
For O=C(/C=C/c1cccs1)Nc1scc(-c2ccccc2)c1C(=O)O the results were Pol eta inh 79.4µM*, Pol kappa inh -18.7%, Pol beta inh inconclusive, Pol iota inh 2.51µM*, WRN helicase inh-1 31.6µM*, PI5P4K alpha inh inconclusive, WRN helicase inh-2 inconclusive, TO DNA binding -15.9% and BLM helicase inh 21.5µM*.
For CC(Oc1ccccc1Cl)C(=O)Nc1ccc(S(=O)(=O)N2CCN(C)CC2)cc1 (stereo not drawn) the results were Pol eta inh 5.4%, Pol kappa inh -3.3%, Pol iota inh inconclusive, WRN helicase inh-1 31.6µM*, PI5P4K alpha inh -66.6*, WRN helicase inh-2 -19.7%, TO DNA binding -7.3% and BLM helicase inh -28.5%.
For COc1ccc([N+](=O)[O-])c(S(=O)(=O)c2ccccc2)n1 the results were Pol eta inh -6.5%, Pol kappa inh 0.6%, Pol beta inh 20.6%, Pol iota inh 14.1µM*, WRN helicase inh-1 31.6µM*, PI5P4K alpha inh -16.4, WRN helicase inh-2 inconclusive, TO DNA binding -8.4% and BLM helicase inh -19.3%.
`CNc1ccccc1C(C)(C)c1cc(-c2cccc(Br)c2)no1` gave Pol eta inh inconclusive, Pol kappa inh -24.6%, Pol beta inh 16.8%, Pol iota inh inconclusive, WRN helicase inh-1 79.4µM*, PI5P4K alpha inh 5.8, WRN helicase inh-2 inconclusive, TO DNA binding -7.0% and BLM helicase inh inconclusive.
Screening Fc1ccc(C(c2nnnn2C2CCCC2)N(Cc2ccco2)CC2CCCO2)cc1 (stereo not drawn) returned Pol eta inh -15.3%, Pol kappa inh -14.3%, Pol beta inh 0.7%, Pol iota inh inconclusive, WRN helicase inh-1 -9.8% and PI5P4K alpha inh 0.7.
`Cc1ccc(S(=O)(=O)N2CCN(C(C)C(=O)Nc3ccccc3-c3ccccc3)CC2)cc1` (stereo not drawn) gave Pol eta inh inconclusive, Pol kappa inh -9.5%, Pol beta inh 30.7%, Pol iota inh 1.3%, WRN helicase inh-1 -2.3% and PI5P4K alpha inh -4.0.
`CC1=C(C)CS(=O)N(S(=O)(=O)c2ccc(Cl)cc2)C1` (stereo not drawn) gave Pol eta inh -2.8%, Pol kappa inh -2.3%, Pol beta inh -2.0%, Pol iota inh inconclusive, WRN helicase inh-1 12.6µM*, PI5P4K alpha inh -20.0, WRN helicase inh-2 -29.7%, TO DNA binding 2.5% and BLM helicase inh inconclusive.
For Cc1ccc(N=Cc2cc(Cc3ccccc3Cl)cc([N+](=O)[O-])c2O)c(O)c1 the results were Pol eta inh 50.1µM*, Pol kappa inh -80.5%, Pol beta inh 15.8µM*, Pol iota inh inconclusive, WRN helicase inh-1 28.2µM*, PI5P4K alpha inh -68.9*, WRN helicase inh-2 24.1µM*, TO DNA binding inconclusive and BLM helicase inh 21.5µM*.
`COc1ccc(OC)c(NC(=O)COC(=O)CCc2nc3ccccc3c(=O)[nH]2)c1` gave Pol eta inh -10.2%, Pol kappa inh -11.8%, Pol iota inh 88.2%, WRN helicase inh-1 inconclusive, PI5P4K alpha inh -5.7, WRN helicase inh-2 inconclusive, TO DNA binding -13.5% and BLM helicase inh inconclusive.
CC1(C)Cc2c(C#N)c(N3CCN(C(=O)c4ccccc4Cl)CC3)nc(-c3ccco3)c2CS1 was read as Pol eta inh 10µM*, Pol kappa inh 79.4µM*, Pol beta inh 20µM*, Pol iota inh inconclusive, WRN helicase inh-1 35.5µM*, PI5P4K alpha inh -85.2*, WRN helicase inh-2 -12.8%, TO DNA binding 1.5% and BLM helicase inh inconclusive.
`O=C(N/N=C/c1ccc2c(c1)OCO2)c1ccc2c(c1)OCCO2` gave Pol eta inh -24.8%, Pol kappa inh 1.5%, Pol beta inh -0.7%, Pol iota inh -7.3%, WRN helicase inh-1 -22.0%[57.1 µM] and PI5P4K alpha inh 0.1.
Oc1cncc(Cc2ccccc2)c1 was read as Pol eta inh -13.6%, Pol kappa inh 5.8%, Pol beta inh 36.2%, Pol iota inh 62.8%, WRN helicase inh-1 -2.6% and PI5P4K alpha inh 6.6.
`COC1=C(OC)C(=O)C(Sc2ccc3ccccc3c2)=CC1=O` gave Pol eta inh -19.8%, Pol kappa inh -8.0%, Pol iota inh inconclusive, WRN helicase inh-1 20µM*, PI5P4K alpha inh -90.8*, WRN helicase inh-2 8.6%, TO DNA binding -8.1% and BLM helicase inh -6.4%.
`COc1ccccc1N1CCN(C(=O)c2c(C)oc3ncn(C)c(=O)c23)CC1` gave Pol eta inh -9.4%, Pol kappa inh 5.9%, Pol beta inh 17.4% and Pol iota inh 15.0%.
COc1cc(C)c2sc3ccccc3c(=O)c2c1NCCN(C)C was read as Pol eta inh inconclusive, WRN helicase inh-1 35.5µM*, PI5P4K alpha inh -8.6, WRN helicase inh-2 inconclusive, TO DNA binding 17.1µM* and BLM helicase inh inconclusive.
`Cc1cc(C(=O)Nc2ccccc2)c2ccccc2n1` gave Pol eta inh -13.2%, Pol kappa inh -5.5%, Pol beta inh 29.0%, Pol iota inh 36.0%, WRN helicase inh-1 -2.0% and PI5P4K alpha inh 2.2.

Bioassay records as filed in PubChem.
